Most compounds without a hit are left out; they make up all but 19% or so of the library.
HT1080-NT tox = kills 2HG-producing HT-1080-NT fibrosarcoma cells; hit rate 1.6% among 360,000; AID 686970; Potency, µM (series often up to 46.1 µM), most hits filed as cytotoxic; HT-1080-NT fibrosarcoma viability, CellTiter-Glo ATP luminescence, 48 h;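 also: NT is the 2HG producing partner of a matched IDH1 knockdown line; nearly all actives have a fitted effect of over 55% in size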
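Toxicity toward the 2HG-producing NT line was scored as %Activity, normalised to DMSO and no-cell wells, from CellTiter-Glo luminescence after 48 hours' treatment.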
HT1080 IDH1KD tx = kills HT-1080 cells with IDH1 knockdown; HT-1080 IDH1 knockdown viability, ATP luminescence, 48 h; hit rate 2% among 360,000; Potency, µM (highest dose often 46.1 µM), actives largely listed as cytotoxic
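After a 2 h attachment period, IDH1KD HT-1080 cells took pin-transferred compound for 48 h at 37 °C; ATP-based luminescence after 10 min room-temperature reagent incubation reported viability.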
IL1B secr inh = inhibitors of inflammasome signaling (IL-1 beta secretion). THP-1 LPS/ATP IL-1B secretion, AlphaLISA, 16 h; stronger effect = lower value. activity change, % at 57.5 µM. hit rate 4.7% among 360,000; in the data active = activity change below about -50%; inconclusive = mostly about -30% to -49%
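THP-1 cells pretreated 1 hr with compounds (up to 57.5 uM final), then stimulated with LPS (250 ng/mL final) plus ATP (1.25 mM final); secreted IL-1B measured by AlphaLISA after 16 hr, decreased signal indicating inhibition.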
DT40 TDP1 no CPT = qHTS for Inhibitors of human tyrosyl-DNA phosphodiesterase 1 (TDP1): qHTS in cells in absence of CPT; DT40 Tdp1-/- hTDP1 cells, no CPT, ATP luminescence, 48 h; Potency, µM (doses to about 46.2 µM), hits mostly inhibitors; AID 686978, 2013; hit rate 15% among 420,000; also: nearly all actives have a fitted effect of over 55% in size
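Luminescent ATP content (CellTiter-Glo) served as the growth readout. Knockout chicken DT40 cells expressing human TDP1 were exposed to compounds without camptothecin for a minimum 48 hr at 37 °C.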
DT40 TDP1 CPT = growth inhibition of DT40 Tdp1-/-;hTDP1 cells with camptothecin (screen for TDP1 inhibitors). chicken DT40 Tdp1-/-;hTDP1 cells + 20 nM CPT, ATP luminescence, 48 h. Potency, µM (series often up to 46.2 µM), usual class: inhibitors. hit rate 12% among 420,000; also: nearly all actives have a fitted effect of over 55% in size
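Chicken DT40 Tdp1-/- cells stably complemented with human TDP1 were seeded at 400 cells/well in medium containing 20 nM camptothecin, exposed to pin-transferred compounds, and grown at 37 °C for at least 48 hr. Viability was read as ATP luminescence.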
Of the large screens only hits and unclear results are named; the others gave an inactive call. Unless noted, calls follow the shape of the dose curve; as a rule, active = well fitted curve in the direction sought with a large enough effect; inconclusive = small, poorly fitted or top-dose-only effect, or another doubt; inactive = no such curve, though single readings can be large; an effect the other way counts as inactive or inconclusive.

Cc1ccc2c(c1)C(=O)C(=O)N2Cc1ccc(Cl)cc1	HT1080-NT tox inconclusive, HT1080 IDH1KD tx inconclusive, DT40 TDP1 no CPT 0.92µM, DT40 TDP1 CPT 0.731µM
O=C(CCc1nnc(C2CCCCC2)o1)NCCCOc1cccnc1	none
CCN(CC)Cc1c(NC(=O)c2ccc(OC)cc2)sc2c1CCCC2	DT40 TDP1 no CPT inconclusive, DT40 TDP1 CPT 18µM (no result: HT1080-NT tox, HT1080 IDH1KD tx, IL1B secr inh)
COc1ccc(CNC(=O)C2CC(c3cc(C(F)(F)F)cc(C(F)(F)F)c3)=NO2)cc1 (configuration not stated)	DT40 TDP1 no CPT 4.6µM, DT40 TDP1 CPT 3.3µM
Cc1ccc2nc(-c3ccco3)c(CC3CCCCC3)n2c1	HT1080-NT tox inconclusive, HT1080 IDH1KD tx inconclusive, DT40 TDP1 no CPT 10.3µM, DT40 TDP1 CPT 13µM
C=C(CN(C)C)C(=O)c1ccc(OC2OC(COC(C)=O)C(OC(C)=O)C(OC(C)=O)C2OC(C)=O)cc1 (configuration not stated)	HT1080-NT tox inconclusive, HT1080 IDH1KD tx 4.61µM, IL1B secr inh -101.3, DT40 TDP1 no CPT 0.581µM, DT40 TDP1 CPT 0.461µM
COc1ccc(S(=O)(=O)Nc2ccc(S(=O)(=O)N3CCCCC3)cc2)cc1	DT40 TDP1 no CPT inconclusive, DT40 TDP1 CPT inconclusive
CCC1CN(C(=O)N2CCC(C(=O)NCCCc3ccccc3)CC2)c2ccccc2O1 (configuration not stated)	DT40 TDP1 no CPT inconclusive, DT40 TDP1 CPT 16.4µM (no result: HT1080-NT tox, HT1080 IDH1KD tx, IL1B secr inh)
CC1(C)CC(=O)C(C(=O)C2CCN(S(=O)(=O)c3ccccc3)CC2)C(=O)C1	none
O=C(Cc1cccc2ccccc12)Nc1nc2ccccc2[nH]1	HT1080-NT tox 13µM, HT1080 IDH1KD tx 13µM, DT40 TDP1 CPT inconclusive
O=c1c(Cl)c(Cl)cnn1Cc1ccccc1Cl	HT1080-NT tox inconclusive, HT1080 IDH1KD tx 18.4µM, IL1B secr inh -99.8, DT40 TDP1 no CPT 1.03µM, DT40 TDP1 CPT 2.59µM
CCNC(=O)N1CCN(CCCC(c2ccc(F)cc2)c2ccc(F)cc2)CC1	HT1080-NT tox 16.4µM, HT1080 IDH1KD tx inconclusive, DT40 TDP1 no CPT 18.4µM, DT40 TDP1 CPT 20.6µM
COc1ccc2[nH]c(C)c(CCN(Cc3cccs3)C(=S)Nc3ccccc3)c2c1	IL1B secr inh -50, DT40 TDP1 no CPT inconclusive, DT40 TDP1 CPT inconclusive
O=C(Cc1cccc(NC(=O)C2CCCN(C(=O)CCc3ccccc3)C2)c1)Nc1cccc(C(=O)N2CCOCC2)c1 (configuration not stated)	DT40 TDP1 no CPT inconclusive, DT40 TDP1 CPT inconclusive
CCOc1ccccc1N1CC(O)=C(c2nc3ccccc3s2)C1=N	HT1080-NT tox 2.82µM, HT1080 IDH1KD tx 2.82µM, DT40 TDP1 no CPT 4.11µM, DT40 TDP1 CPT 3.26µM
O=C(NCCc1ccccn1)C1CC12CCN(C(=O)c1cccc(C(F)(F)F)c1)CC2 (configuration not stated)	none (no result: HT1080-NT tox, HT1080 IDH1KD tx, IL1B secr inh)
COc1ccc(CCNC(=O)C2CCN(S(=O)(=O)c3cccs3)CC2)cc1OC	none
N#Cc1c(NC(=O)c2ccccc2)sc2c1CCCCC2	IL1B secr inh inconclusive, DT40 TDP1 no CPT inconclusive
O=C(O)c1ccc(S(=O)(=O)c2ccc(Sc3ccc(C(=O)O)c(C(=O)O)c3)cc2)cc1	none
CN(Cc1ccc(Br)cc1)CC(O)COc1cccc(Br)c1 (configuration not stated)	HT1080-NT tox inconclusive, HT1080 IDH1KD tx inconclusive, IL1B secr inh -93.2, DT40 TDP1 no CPT inconclusive, DT40 TDP1 CPT inconclusive
O=C(Nc1nc2c(s1)CCCC2)Oc1ccccc1	none
CCCCn1c(SCC(=O)c2cc(OC)ccc2OC)nc2cc(S(N)(=O)=O)ccc21	none
CC(C)C1C(=O)N(Cc2cn(CCC3OCCO3)nn2)CCS(=O)(=O)N1Cc1ccc(-c2ccc(F)cc2)cc1 (configuration not stated)	DT40 TDP1 no CPT inconclusive, DT40 TDP1 CPT inconclusive
O=C1CCC(C(=O)N(CCO)Cc2ccccc2)CN1CC1CCCCC1 (configuration not stated)	none
O=c1ccn([C@@H]2O[C@H](CNS(=O)(=O)c3csc(-c4ccno4)c3)[C@@H](O)[C@H]2O)c(=O)[nH]1	none

Source: PubChem BioAssay
